Where “and” joins values, the source holds several entries; their conditions need not be identical. Identical values can stand only once. Where a structure was tested more than once in an assay, its records may differ in their call. Calls of active or inactive are those of the source. The calls were made as follows: active = hit-call score of the fitted dose curve at least 0.9, where 1 is the maximum; inactive = score below 0.9.
These molecules were tested on CD40, CD40 (gene 958) (assay: BSK_IMphg_CD40: BioMAP Diversity Plus: IMphg Assay for CD40 Biomarker Activity (AID 2284288)). Details: primary human endothelial cells with macrophages.
Procedure: BSK_IMphg is a cell-based, multiplexed-readout assay that uses venular endothelial cells and macrophages, a human vascular primary cell, with measurements taken at 24 hours after chemical dosing in a microplate: 96-well plate.BSK_IMphg_CD40 is an assay component measured in the BSK_IMphg assay. It measures CD40 antibody related to regulation of gene expression using ELISA technology.Data from the assay component BSK_IMphg_CD40 was analyzed at the endpoint, BSK_IMphg_CD40, in the positive analysis fitting direction relative to DMSO as the negative control and baseline of activity. Using a type of binding reporter, gain or loss-of-signal activity can be used to understand protein changes. To generalize the intended target to other relatable targets, this assay endpoint is annotated to the 'cytokine' intended target family, where the subfamily is 'inflammatory factor'.
The levels of cell surface (or secreted, indicated by the prefix "s") biomarker endpoints were measured by ELISA. Overt cytotoxicity to cells in confluent adherent cultures (all systems other than the BT system) was assessed by measuring total protein levels using sulforhodamine B (SRB) staining in parallel cultures at the time of biomarker measurements, indicated as SRB endpoints. For proliferation assays for adherent cell types, individual cell types are cultured at sub-confluence and relative cell numbers quantified by SRB staining at time points optimized for each system (48 h: 3C and CASM3C systems; 72 h: BT and HDF3CGF systems; 96 h: SAg system). SRB was performed by staining cells with 0.1% SRB after fixation with 10% TCA and reading wells at 560 nm.Viability and proliferation of PBMC (T cells) was quantified by Alamar Blue reduction for the SAg and BT systems. For PBMC viability (referred to as PBMC Cytotoxicity within the assay endpoint names), cells were plated (75,000/well in a 96-well plate) and then chemical samples added for 1 h before addition of activators, SEB and TSST-1 (20 ng/mL final concentration each). Cells were incubated for 90 h. Then, Alamar Blue (20 uL/well) (Invitrogen, Cat DAL1100) was added for 6 h, and the plates were read with a fluorescence microplate reader at 546/580 nm (excitation/emission). For PBMC proliferation, cells were plated and activated as above but incubated for only 16 h prior to addition of Alamar Blue. Plates were read after 6 h.

Which outcome does the source give for `O=C(O)C(F)(F)C(F)(F)C(F)(F)C(F)(F)C(F)(F)C(F)(F)C(F)(F)C(F)(F)C(F)(F)C(F)(F)C(F)(F)C(F)(F)C(F)(F)F` here?
Its outcome is “inactive”.

`O=C(CC(=O)C(F)(F)C(F)(F)F)C(F)(F)F` was tested. Which outcome did it give?
Its outcome is “inactive”.

How did the outcome turn out when `O=C(O)C(F)(F)C(F)(F)C(F)F` was run?
The outcome was “inactive”.

Which outcome does the source give for `Cc1ccc(S(=O)(=O)OCC(F)(F)C(F)(F)C(F)(F)C(F)(F)C(F)(F)C(F)F)cc1` here?
The outcome was “inactive”.

How did the outcome turn out when `N=C(N)C(F)(F)C(F)(F)C(F)(F)C(F)(F)C(F)(F)C(F)(F)C(F)(F)F` was run?
Its outcome is “inactive”.

`FC(F)(F)C(F)(F)C(F)(F)N(C(F)(F)C(F)(F)C(F)(F)F)C(F)(F)C(F)(F)C(F)(F)F` was tested. Which outcome did it give?
Its outcome is “inactive”.

With `O=C(O)C(F)(F)C(F)(F)C(F)(F)C(F)(F)C(F)(F)C(F)(F)C(F)(F)C(F)(F)C(F)(F)C(F)F` as the molecule, how does the outcome read?
Its outcome is “inactive”.

Which results are given for `C=CC(=O)OCC(F)(F)C(F)(F)C(F)(F)C(F)(F)C(F)(F)C(F)(F)C(F)(F)F`?
outcome: inactive; AC50: 6.54 µM (active)

How did the outcome turn out when `FC(F)(F)C(F)(F)C(F)(F)C(F)(F)C(F)(F)C(F)(F)C(F)(F)Br` was run?
Its outcome is “inactive”.

With `O=C(O)C(F)(F)C(F)(F)F` as the molecule, how does the outcome read?
Its outcome is “inactive”.

With `FC(F)(F)C(F)(F)CNCC(F)(F)C(F)(F)F` as the molecule, how does the outcome read?
The outcome was “inactive”.

`OCC(F)(F)C(F)(F)C(F)(F)C(F)(F)C(F)(F)C(F)(F)F` was tested. Which outcome did it give?
The outcome was “inactive”.

With `FC(F)(F)C(F)(F)C(F)(F)C(F)(F)C(F)(F)C(F)(F)C(F)(F)C(F)(F)F` as the molecule, how does the outcome read?
The outcome was “inactive”.

`O=C(O)C(F)(F)C(F)(F)OC(F)(F)F` was tested. Which outcome did it give?
The outcome was “inactive”.

`CCCCCCCCC(F)(F)C(F)(F)C(F)(F)C(F)(F)C(F)(F)C(F)(F)F` was tested. Which outcome did it give?
Its outcome is “inactive”.

How did the outcome turn out when `OCCCC(F)(F)C(F)(F)C(F)(F)F` was run?
The outcome was “inactive”.

Which outcome does the source give for `C=CC(F)(F)C(F)(F)C(F)(F)C(F)(F)C(F)(F)C(F)(F)C(F)(F)C(F)(F)C=C` here?
The outcome was “inactive”.

With `O=P(O)(O)OCCC(F)(F)C(F)(F)C(F)(F)C(F)(F)C(F)(F)C(F)(F)F` as the molecule, how does the outcome read?
The outcome was “inactive”.

How did the outcome turn out when `O=S(=O)(O)C(F)(F)C(F)(F)C(F)(F)C(F)(F)C(F)(F)C(F)(F)C(F)(F)F` was run?
Its outcome is “inactive”.

Which outcome does the source give for `FC(F)(F)C(F)(F)C(F)(F)CI` here?
The outcome was “inactive”.

What does the source list for `O=C(O)C(F)(F)C(F)(F)C(F)(F)F`?
outcome: inactive; AC50: 0.319 µM (active)

With `O=C(O)C(F)(OC(F)(F)C(F)(OC(F)(F)C(F)(F)C(F)(F)F)C(F)(F)F)C(F)(F)F` (stereo not given) as the molecule, how does the outcome read?
The outcome was “inactive”.

Which AC50 does the source give for `O=C(O)C(F)(F)C(F)(F)C(F)(F)C(F)(F)C(F)(F)C(F)(F)C(F)(F)C(F)(F)C(F)(F)C(F)(F)C(F)(F)C(F)(F)F` here?
The AC50 was 13.3 µM (active) and 16.4 µM (active).

`NC(=O)C(F)(F)C(F)(F)C(F)(F)C(F)(F)F` was tested. Which outcome did it give?
The outcome was “inactive”.

`C=C(C)C(=O)OCC(F)(F)C(F)(F)C(F)(F)F` was tested. Which outcome did it give?
Its outcome is “inactive”.

Which AC50 does the source give for `OCC(F)(F)C(F)(F)C(F)(F)C(F)(F)C(F)(F)C(F)F` here?
Its AC50 is 1.79 µM (active).

What about the outcome of the same molecule?
Its outcome is “inactive”.

How did the outcome turn out when `FC(F)(F)C(F)(F)C(F)(F)C(F)(F)C(F)(F)C(F)(F)C(F)(F)I` was run?
Its outcome is “inactive”.

With `C=C(C)C(=O)OCC(F)(F)C(F)(F)C(F)(F)C(F)(F)C(F)(F)C(F)(F)C(F)(F)F` as the molecule, how does the outcome read?
The outcome was “inactive”.

`FC(F)(F)C(F)(F)C(F)(F)C(F)(F)C(F)(F)C(F)(F)C(F)(F)C(F)(F)CCS` was tested. Which outcome did it give?
The outcome was “inactive”.

`O=S(=O)(OCCOC(F)(F)F)C(F)(F)F` was tested. Which outcome did it give?
Its outcome is “inactive”.

Which outcome does the source give for `CCO[Si](CCC(F)(F)C(F)(F)C(F)(F)C(F)(F)C(F)(F)C(F)(F)F)(OCC)OCC` here?
The outcome was “inactive”.

How did the outcome turn out when `OCC(F)(F)C(F)(F)C(F)(F)C(F)F` was run?
The outcome was “inactive”.

For `FC(F)(Br)C(F)(F)C(F)(F)C(F)(F)C(F)(F)C(F)(F)Br`, which outcome is on record?
Its outcome is “inactive”.

With `O=C(Cl)C(F)(F)C(F)(F)C(F)(F)C(F)(F)C(F)(F)C(F)(F)C(F)(F)C(F)(F)F` as the molecule, how does the AC50 read?
The AC50 was 36.6 µM (active).

And the outcome?
The outcome was “inactive”.

With `C=CC(F)(F)C(F)(F)C(F)(F)C(F)(F)C(F)(F)C(F)(F)C(F)(F)C(F)(F)F` as the molecule, how does the outcome read?
Its outcome is “inactive”.

How did the outcome turn out when `FC(F)(F)C(F)(F)C(F)(F)C(F)(F)C(F)(F)CCI` was run?
The outcome was “inactive”.

Source: PubChem BioAssay (EPA / NIEHS)
